Laboratory results as given in PubChem BioAssay AID1491 (National Center for Advancing Translational Sciences (NCATS), 2009).
Where “and” joins values, the source holds several entries; their conditions need not be identical. Equal values may be shown once. Records with an inconclusive call do not appear. Calls of active or inactive are those of the source. Calls follow the shape of the dose curve; as a rule, active = well fitted inhibition curve with a large enough effect in the main read-out, with a control signal flat; inconclusive = small, poorly fitted or top-dose-only effect, or a change in a side signal; inactive = flat fitted curve, though single readings scatter.

These compounds were tested against Neuropeptide S receptor (Homo sapiens) (UniProt Q6W5P4) (assay: Confirmation Concentration-Response Assay for Antagonists of the Neuropeptide S Receptor: cAMP Signal Transduction). Conditions: CHO-NPSR cells, cAMP TR-FRET, antagonist mode; series mostly up to 22.3 µM; activity change, negative = inhibition: at the top concentration.
Excerpt: NIH Chemical Genomics Center [NCGC] NIH Molecular Libraries Probe Production centers Network [MLPCN] MLPCN Grant: X01-DA026210-01 Assay Submitter (PI): Heilig, Markus Alexander NCGC Assay Overview: Neuropeptide S receptor (NPSR), previously known as GPR154, is a recently de-orphanized G protein coupled receptor. Its endogenous ligand is the 20 amino acids peptide Neuropeptide S (NPS). […] NPS and its receptor are found in various tissues. Specifically they are highly expressed in brain areas that have been implicated in modulation of arousal, stress and anxiety. Central administration of NPS in mice produces an unusual profile of activity by inducing wakefulness and arousal, while at the same time suppressing anxiety. Therefore, NPSR may represent a novel drug target for the treatment of sleep and anxiety disorders. To identify NPSR antagonists, we developed a cell-based cAMP assay. NPS can stimulate the production of cAMP in Chinese hamster ovary cells stably expressing NPS receptor. This change in intracellular cAMP level can be detected by a homogeneous LANCE cAMP assay based on the TR-FRET (time resolved fluorescence resonance energy transfer) between a europium-labeled cAMP tracer complex and a cAMP-specific antibody labeled with Alexa Fluor 647. The europium-labeled cAMP tracer complex is formed by the tight interaction between Biotin-cAMP (b-cAMP) and streptavidin labeled with Europium-W8044 chelate (Eu-SA). Light pulse at 320 nm excites the europium of the cAMP tracer and the energy emitted is transferred to the Alexa molecule bound to the cAMP antibody, generating a TR-FRET signal at 665 nm. Residual energy from the europium will produce a light at 620 nm. The native unlabeled cAMP from cell lysates competes with the europium-cAMP tracer for antibody binding and reversely reduces the emission signal of Alexa by interrupting FRET between the two labeled molecules. Both emission signals from the FRET donor (620 nm) and the acceptor (665 nm) can be detected by a plate reader in the TRF mode. Expression of result in fluorescence ratio (665 nm/620 nm) helps to normalize differences due to cell density and reagent dispensing. This assay was successfully optimized to a 1536-well plate format. Select compounds from the primary screen (AID 1461) were chosen for confirmation based on potency, efficacy, SAR, and activity across other assays in PubChem and at NCGC. Other compounds are analogs of active compounds from the primary sceen.
NCGC Assay Protocol Summary: A Chinese hamster ovary (CHO) cell line stably expressing the NPS receptor (CHO-NPSR) was obtained from Dr. Heilig lab at NIAAA and maintained in F-12 Kaighn's media (Invitrogen, Carlsbad, CA, 21127) supplemented with 10 % FBS, 100 units/ml penicillin, 100 ug/ml streptomycin and 250 ug/ml geneticin at 37C, 5% CO2 in a humidified atmosphere. Before the assay, aliquots of cells were frozen and stored at -135C. The assay was performed in 1536-well format. Data are reported for both the ratio of the two emission wavelengths, and also for the component 'donor' channel, Em2=620. […] IC50 values were determined from concentration-response data modeled with the standard Hill equation. NPS 1536-well assay protocol: (1) Fresh or frozen CHO-NPSR cells were suspended in F-12 Kaighn's media supplemented with 10 % FBS, 100 units/ml penicillin and 100 ug/ml streptomycin. Cells were plated at 4 ul/well (1200 cells) to white, tissue culture treated 1536-well plates, and then cultured at 37C, 5 % CO2 for 16 to 30 hours. (2) Add 23 nl/well of compound in DMSO solution. The final titration for each compound was between 0.6 nM and 46 uM. (3) Add 1 ul of stimulation reagent (1X HBSS buffer, 5 mM HEPES, 0.1% BSA, 500 uM RO-201724 (Sigma-Aldrich, B8279), 1.5% Alexa 647-labeled anti-cAMP antibody (from Perkin Elmer), 100 nM NPS) (4) Incubation at 37C, 5 % CO2 for 60 min. (5) Add 1 ul/well detection reagent. […]
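For activity change, negative = inhibition in this document: 0% = DMSO with NPS and full inhibition = wells lacking NPS.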
Potency is read from the fitted curve at half-maximal effect.

Sequence of Neuropeptide S receptor (Homo sapiens) (Q6W5P4 whole entry, looked up): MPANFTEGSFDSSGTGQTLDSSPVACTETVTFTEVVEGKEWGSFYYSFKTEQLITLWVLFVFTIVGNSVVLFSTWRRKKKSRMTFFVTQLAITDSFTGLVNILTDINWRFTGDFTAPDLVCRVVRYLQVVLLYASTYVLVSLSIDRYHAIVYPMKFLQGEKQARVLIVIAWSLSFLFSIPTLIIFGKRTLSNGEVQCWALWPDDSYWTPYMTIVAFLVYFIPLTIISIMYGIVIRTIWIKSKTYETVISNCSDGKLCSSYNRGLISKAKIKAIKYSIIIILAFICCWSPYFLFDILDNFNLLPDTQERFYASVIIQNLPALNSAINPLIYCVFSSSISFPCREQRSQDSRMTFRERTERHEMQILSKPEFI

Activity change, negative = inhibition, inactive:
Cc1nn(C)cc1/C=N/NC(=S)Nc1ccccc1 -0.853%, C(=C\c1ccccc1)/C=N/N1CCN(c2ccccn2)CC1 5.88%, COC(=O)c1ccc(C(=O)OC)c(NC(=O)CSc2cccc[n+]2[O-])c1 -6.2%, Cc1cc(OCC(=O)c2ccc(Br)cc2)ccc1N1C(=O)CCC1=O -12.9%, O=C1Nc2ccc(S(=O)(=O)N3CCCC3C(=O)O)c3cccc1c23 (stereo not given) -13.2%, C(=N\Nc1nc(-c2ccccn2)nc2ccccc12)/c1ccccc1 -13%, Cc1cc(C)n(-c2nc(NC(C)C)nc(NC(C)C)n2)n1 -3.58%, O=C(CSC1=NCCS1)Nc1ccnc2ccccc12 -13.8%, CCC(c1nnnn1C1CCCC1)N1CCN(c2ccccc2)CC1 (stereo not given) -5.45%, Cc1cccnc1NC(=O)c1c(O)c2cccc3c2n(c1=O)CCC3 -5.87%, COc1cccc(C2C(C#N)=C(NC(=O)CCc3ccccc3)Oc3ccc4ccccc4c32)c1 (stereo not given) -10.6%, COCCCn1c(SCc2cc(=O)[nH]c3ccccc23)nnc1-c1ccco1 18.1%, Cc1ccc(-n2ncc3c(NCc4ccc5c(c4)OCO5)ncnc32)c(C)c1 -21.2%, Cc1ccc(/C=C2\SC(=S)N(CC(=O)Nc3ncc(Cc4ccccc4Cl)s3)C2=O)cc1 -2.64%, N#CC(C#N)=c1ccc2c(c1)NC1(CCCCC1)N=2 -11.4%, C=CC1(C)CC(=O)C2(O)C(C)(O1)C(OC(C)=O)C(O)C1C(C)(C)CCC(O)C12C (stereo not given) 6.07% [at 0.188 µM], O=C(CSc1n[nH]c(-c2cccnc2)n1)Nc1ccnc2ccccc12 -2.52%, CCOC(=O)c1cnc(-n2nc(C)cc2C)nc1Nc1ccc(C)cc1 -5.24%, COc1ccc2nc(NC(=S)N(C)C)sc2c1 -7.19%, CCC(C)n1c(=O)c(C(=O)Nc2ccccc2S(N)(=O)=O)c(O)c2ccccc21 (stereo not given) -13.3% [at 47.8 µM], Cc1ccc(Cn2cc(SCC(=O)Nc3nccs3)c3ccccc32)cc1 -8.92%, O=C(O)CCCCCNc1nc(=S)[nH]c2ccccc12 -0.723%, Cc1cccc(-c2nnc(SCc3cc(=O)[nH]c4ccccc34)n2C)c1 -8.22%, COc1ccc(O)c(/C=N/Nc2nc(Nc3ccccc3)nc(-n3nc(C)cc3C)n2)c1 -1.82%, CN(Cc1cc(=O)[nH]c2ccccc12)C(=O)c1ccccc1 -1.96%, O=C(CSc1cccc[n+]1[O-])Nc1ccccc1Oc1ccccc1 -6.76%, COC(=O)/C(=C1/Oc2cc(C)oc(=O)c2S1)C(F)(F)F -13.3%, CCOC(=O)c1cnc(Nc2nc3ccccc3o2)nc1CSC(=S)N(CC)CC -11.7%, Cc1cc(N/N=C/c2ccccc2[N+](=O)[O-])nc(-n2nc(C)cc2C)n1 -5.67%

Potency, active:
O=C(Nc1ncnc2c1C(c1ccccc1)c1c(ccc3ccccc13)O2)c1ccccc1 (stereo not given) 6.31 µM, CCOc1ccc(C2c3c(ncn(-c4ccccc4)c3=N)Oc3ccc4ccccc4c32)cc1OCC (stereo not given) 2 µM, Cc1cc(C)n(-c2nc(Nc3ccccc3C(F)(F)F)nc(-n3nc(C)cc3C)n2)n1 11.2 µM, C=C1C(=O)C=C2CN(C(=O)c3ccccc3)[C@@](Cc3ccc(F)cc3)(C(=O)OC)[C@@H]12 3.98 µM, O=C1OC(c2ccccc2)(c2ccccc2)N2CCN(C(=O)NCc3ccc(F)cc3)CC12 (stereo not given) 0.0251 µM, CC(=O)c1sc(N/N=C\c2ccccc2O)nc1C 7.08 µM, COc1ccc(-c2cc(N)n(S(=O)(=O)c3c(F)c(F)c(F)c(F)c3F)n2)cc1OC 7.08 µM, COc1cccc(C2c3c(ncn(CCN4CCOCC4)c3=N)Oc3ccc4ccccc4c32)c1 (stereo not given) 2.51 µM and 10 µM, N=c1c2c(ccn1CCCc1ccccc1)Oc1ccc3ccccc3c1C2c1ccccc1 (stereo not given) 1.58 µM, O=C(/C=C/c1ccco1)NC(=S)Nc1nc(-c2ccc3ccccc3c2)cs1 3.98 µM

Potency, inactive:
CCC(Sc1ccc2nnc(-c3cccnc3)n2n1)C(=O)O (stereo not given)
